Assay outcomes: PubChem, National Center for Advancing Translational Sciences (NCATS)
KB-V1 cytotox: KB-V1 MDR subline cytotoxicity; KB-V1 MDR cells viability, CellTiter-Glo, 72 h; Potency, µM (series often up to 46.1 µM), hits mostly cytotoxic; 3.4% of 400,000 active; note: % is set by controls: 0 for no effect and ±100 for the full control effect; nearly all actives have a fitted effect of over 60% in size
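Cytotoxicity toward P-gp-expressing KB-V1 cells was determined as loss of CellTiter-Glo luminescence after 72 h at 37 degrees C. Compounds were tested in quantitative HTS format across a concentration range, with curves fitted to normalized data.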
KB-3-1 cytotox: kills parental KB-3-1 adenocarcinoma cells | KB-3-1 viability, CellTiter-Glo ATP luminescence, 72 h | Potency, µM (highest dose often 46.1 µM), usual class: cytotoxic | 1.4% of 400,000 active | AID 1347075; note: % is set by controls: 0 for no effect and ±100 for the full control effect; nearly all actives have a fitted effect of over 60% in size
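Cytotoxicity in the drug-sensitive parental line KB-3-1 was scored as loss of CellTiter-Glo luminescence following 72 h incubation with compound. Values come from curve fitting of normalized concentration-response data.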
MCF10A rereplic: DNA re-replication induction in MCF 10a cells | Potency, µM (top dose mostly 46.1 µM), without a hit: top-dose activity, positive = re-replication, hits mostly activators | MCF 10A DNA re-replication, Hoechst nuclear intensity, 48 h | 2.9% of 350,000 active; note: % of control where 0% means no effect; nearly all actives have a fitted effect of over 50% in size
ELG1 repair inh: ELG1-dependent DNA repair inhibition; HEK293T ELG1-luciferase reporter, luminescence, 16 h; DNA damage induced by 5-fluorouridine; Potency, µM (top dose mostly 46.1 µM), without a hit: top-dose activity change, negative = inhibition, hits mostly inhibitors; 2.3% of 330,000 active; note: % is set by controls: 0 for no effect and ±100 for the full control effect; nearly all actives have a fitted effect of over 55% in size
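Quantitative HTS, concentration-response format. 2,000 cells/well co-treated with 5-fluorouridine and compound, 16 hr in 5% CO2 at 37 °C; ONE-Glo luminescence read after 30 min.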
SW480 rerep: induces DNA re-replication in SW480 colon adenocarcinoma cells | Potency, µM (series often up to 46.1 µM), for inactives: at the top dose re-replication activation, actives largely listed as activators | SW480 DNA re-replication, Hoechst DNA content imaging, 48 h | 1.8% of 340,000 active; note: % of control where 0% means no effect; nearly all actives have a fitted effect of over 55% in size
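Treated cells incubate 48 hr (37 C, 5% CO2), are stained 40 min with Hoechst, and nuclear fluorescence is enumerated; a rise in nuclei with high DNA signal marks re-replication.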
* marks the source's active call; other numbers are inactive results. Compounds with a hit are over-represented: about 8.1% of the library has one in this group of screens. Calls come from the whole dose curve; as a rule, active = well fitted curve in the direction sought with a large enough effect; inconclusive = small, poorly fitted or top-dose-only effect, or another doubt; inactive = no such curve, though single readings can be large; an effect the other way counts as inactive or inconclusive. Potency is the fitted concentration of half-maximal effect.

Screening Cc1cc(OCC(=O)Nc2ccccc2N2CCCCC2)ccc1C(C)C returned KB-V1 cytotox inactive, KB-3-1 cytotox inactive, MCF10A rereplic inconclusive, ELG1 repair inh 0.0% and SW480 rerep inconclusive.
For CC1CC(=O)N(CC(=O)NCc2ccc3c(c2)OCO3)c2ccccc2S1 (stereo not drawn) the results were KB-V1 cytotox 20.6µM*, KB-3-1 cytotox inactive, MCF10A rereplic -1.1%, ELG1 repair inh 3.4% and SW480 rerep -11.1%.
COc1cc(/C=C/C(=O)OCC(=O)c2c[nH]c3ccccc23)ccc1OC(F)F was read as KB-V1 cytotox inactive, KB-3-1 cytotox inactive, MCF10A rereplic 7.8%, ELG1 repair inh inconclusive and SW480 rerep -2.4%.
Cc1cc(Br)ccc1SCC(=O)OCC(=O)Nc1ccc2[nH]c(=O)[nH]c2c1 was read as KB-V1 cytotox inconclusive, KB-3-1 cytotox inactive, MCF10A rereplic 1.8%, ELG1 repair inh 19.2% and SW480 rerep -17.4%.
For C=CCOC(=O)C1=C[C@@H](c2cn(C(C)=O)c3ccccc23)C[C@@H](OCc2ccc(CO)cc2)O1 the results were KB-V1 cytotox inactive, KB-3-1 cytotox inactive, MCF10A rereplic 23.1µM* and SW480 rerep -29.1%.
`CCCOc1ccc(N2C(=O)CC(N3CCN(c4ccc([N+](=O)[O-])cc4)CC3)C2=O)cc1` (stereo not drawn) gave KB-V1 cytotox inactive, KB-3-1 cytotox inactive, MCF10A rereplic 8.7%, ELG1 repair inh 2.06µM* and SW480 rerep 4.4%.
O=C(Nc1ccccc1-c1nnc(SCc2ccccc2Cl)o1)c1ccccc1 was read as KB-V1 cytotox 14.6µM*, KB-3-1 cytotox inactive, MCF10A rereplic inconclusive, ELG1 repair inh -1.1% and SW480 rerep 4.1%.
For COc1ccc2nc(N=NC3=C(O)CC(C)(C)CC3=O)sc2c1 the results were KB-V1 cytotox inactive, KB-3-1 cytotox inconclusive, MCF10A rereplic 23.8%, ELG1 repair inh 3.3% and SW480 rerep 2.06µM*.
Screening O=C(NC1CCCC1)C(c1cccnc1)N(Cc1ccccc1F)C(=O)c1csnn1 (stereo not drawn) returned KB-V1 cytotox inconclusive, KB-3-1 cytotox inactive, MCF10A rereplic -5.6%, ELG1 repair inh 8.3% and SW480 rerep 6.6%.
C#CCNC(=O)C1=C[C@H](C2CCCCC2)[C@@H](CCCO)[C@H](OCC)O1 was read as KB-V1 cytotox inactive, KB-3-1 cytotox inactive, MCF10A rereplic -7.8%, ELG1 repair inh 3.5% and SW480 rerep 11.5%.
CCOCCCNC(=O)c1ccc(C2SCC(=O)N2Cc2ccccc2)cc1 (stereo not drawn) was read as KB-V1 cytotox 5.8µM*, KB-3-1 cytotox inactive, MCF10A rereplic 2.5%, ELG1 repair inh -17.7% and SW480 rerep -1.5%.
Screening CCOc1c(Br)cc(CNc2ccc3c(c2)OCCO3)cc1OC returned KB-V1 cytotox 4.11µM*, KB-3-1 cytotox 2.06µM*, MCF10A rereplic 1.3µM*, ELG1 repair inh inconclusive and SW480 rerep 5.8µM*.
Cc1ccccc1S(=O)(=O)NC(=O)C1(C)CCN1C(=O)c1cccc(F)c1 (stereo not drawn) was read as KB-V1 cytotox inactive and KB-3-1 cytotox inactive.
For Cc1[nH]cnc1C(=O)N/N=C/c1c(Cl)cccc1Cl the results were KB-V1 cytotox 20.6µM*, KB-3-1 cytotox 16.4µM*, MCF10A rereplic 4.2%, ELG1 repair inh inconclusive and SW480 rerep -0.3%.
`C[C@H]1CN([C@@H](C)CO)C(=O)Cc2cc(NC(=O)CCC(F)(F)F)ccc2O[C@H]1CN(C)S(=O)(=O)c1ccc(F)cc1` gave KB-V1 cytotox inactive, KB-3-1 cytotox 5.17µM*, MCF10A rereplic 14.6µM*, ELG1 repair inh -2.4% and SW480 rerep inconclusive.
`CCSC1=NC2(CCN(C(=O)NC3CCCCC3)CC2)N=C1c1ccc(C)cc1` gave KB-V1 cytotox inactive and KB-3-1 cytotox inactive.
CCCN(CCC)C(=O)c1ccc2nc(-c3ccc(OC)c(OC)c3)c(-c3ccc(OC)c(OC)c3)nc2c1 was read as KB-V1 cytotox inactive, KB-3-1 cytotox inactive, MCF10A rereplic 8.8%, ELG1 repair inh 11.6µM* and SW480 rerep -3.9%.
Nc1ncnc2oc(-c3ccoc3)c(-c3ccco3)c12 was read as KB-V1 cytotox inactive and KB-3-1 cytotox inactive.
`Cc1cc(C)n2nc(C(=O)OCC(=O)N(C)CC(=O)Nc3ccccc3Cl)nc2n1` gave KB-V1 cytotox inactive, KB-3-1 cytotox inactive, MCF10A rereplic -2.8%, ELG1 repair inh 3.2% and SW480 rerep -1.9%.
For O=C(NC(=S)NCc1ccc(F)cc1)c1ccccc1 the results were KB-V1 cytotox 20.6µM*, KB-3-1 cytotox inactive, MCF10A rereplic -1.5%, ELG1 repair inh 11.8% and SW480 rerep inconclusive.
For COc1cc(C(=O)NCCC(=O)NC2CCCc3ccccc32)cc(OC)c1OC (stereo not drawn) the results were KB-V1 cytotox inactive, KB-3-1 cytotox inactive, MCF10A rereplic 13.4%, ELG1 repair inh 3.4% and SW480 rerep 1.2%.
For COc1ccc(-c2[nH]c(-c3ccc(C(=O)O)cc3)nc2-c2ccccc2)cc1 the results were KB-V1 cytotox inactive, KB-3-1 cytotox inactive, MCF10A rereplic 15.5%, ELG1 repair inh inconclusive and SW480 rerep -20.0%.
Cc1[nH]c2ccccc2c1C(=O)COC(=O)C1CC(O)CN1S(=O)(=O)c1ccc(Cl)cc1 (stereo not drawn) was read as KB-V1 cytotox inactive, KB-3-1 cytotox inactive, MCF10A rereplic -5.2%, ELG1 repair inh -20.1% and SW480 rerep -3.0%.
COc1ccc(C2OC(=O)CC2C(=O)NC2CCCC(C)C2C)cc1OC (stereo not drawn) was read as KB-V1 cytotox inconclusive, KB-3-1 cytotox inactive, MCF10A rereplic 8.1%, ELG1 repair inh -0.2% and SW480 rerep 12.7%.
Screening CC(=O)N1/C(=C/c2ccc(N(C)C)cc2)C(=O)c2ccccc21 returned KB-V1 cytotox inactive, KB-3-1 cytotox inconclusive, MCF10A rereplic inconclusive, ELG1 repair inh inconclusive and SW480 rerep 2.06µM*.
COc1ccc(CC(=O)Nc2sc3c(c2C(N)=O)CCCC3)cc1OC was read as KB-V1 cytotox 13µM*, KB-3-1 cytotox inconclusive, MCF10A rereplic 7.0%, ELG1 repair inh inconclusive and SW480 rerep 1.9%.
COc1ccccc1N1CCN(C(=O)c2ccc(Br)o2)CC1 was read as KB-V1 cytotox inconclusive, KB-3-1 cytotox inactive, MCF10A rereplic -4.4%, ELG1 repair inh -8.2% and SW480 rerep 3.9%.
Screening Cc1cc(N2CCN(S(=O)(=O)c3ccc(Cl)cc3)CC2)c2ccccc2n1 returned KB-V1 cytotox 18.4µM*, KB-3-1 cytotox inconclusive, MCF10A rereplic -6.4%, ELG1 repair inh 23.1µM* and SW480 rerep -8.2%.
CCn1c2ccc(F)cc2c2nnc(NN)nc21 was read as KB-V1 cytotox inactive, KB-3-1 cytotox inactive, MCF10A rereplic 19.9%, ELG1 repair inh -18.8% and SW480 rerep inconclusive.
For Cc1cnc(Nc2nc3ccccc3o2)nc1C(=O)Nc1cccc(C(F)(F)F)c1 the results were KB-V1 cytotox 14.6µM*, KB-3-1 cytotox 16.4µM*, MCF10A rereplic inconclusive, ELG1 repair inh inconclusive and SW480 rerep inconclusive.
For Cc1ccc(Cl)cc1N1CCN(C(=O)Cc2csc(Nc3nc(=S)[nH]c4ccccc34)n2)CC1 the results were KB-V1 cytotox inconclusive, KB-3-1 cytotox inactive, MCF10A rereplic inconclusive, ELG1 repair inh 0.0% and SW480 rerep 12.6%.
For O=C1CC(c2cccs2)Cc2nc(NCC3CCCO3)ncc21 (stereo not drawn) the results were KB-V1 cytotox 16.4µM*, KB-3-1 cytotox inactive, MCF10A rereplic 20.4%, ELG1 repair inh 5.2% and SW480 rerep -4.2%.
